This is part of a sample that, as a whole, favours compounds with a hit. Of some 83,000 tested, about 20% had one in any assay.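 96-well plates, one dose, 48 hours. Percent growth reported; active if below 10.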 Values without a mark were called inactive. Activity calls are given as the source filed them.

Some test systems named below: SR leukemia; OVCAR-8 ovarian; OVCAR-5 ovarian; OVCAR-4 ovarian; SK-OV-3 ovarian; IGROV1 ovarian; OVCAR-3 ovarian; HS 578T breast; NCI/ADR-RES ovarian; T-47D breast; BT-549 breast; SW-620 colon; MCF7 breast; HCT-116 colon; HCC-2998 colon; KM12 colon; MDA-MB-435 melanoma.
Holding throughout (assay): NCI-60 one-dose screen, 48 h (100 = growth as untreated, 0 = no growth, -100 = all killed)
Holding throughout (conditions): 10 µM unless noted

On to `O=S(=O)(Nc1cc(Cl)c(F)c(Cl)c1)c1ccc(-c2cnc(C3CC3)o2)cc1`, for which the growth with SR leukemia is 36%; in the experiment with OVCAR-8 ovarian it was 44.5%; in the experiment on OVCAR-5 ovarian, 48.4%; with OVCAR-4 ovarian, 58.3%; in the experiment on SK-OV-3 ovarian, 72.8%; with IGROV1 ovarian, 43.5%. Moreover, the growth in the experiment on OVCAR-3 ovarian is 15.4%; with HS 578T breast, 30.5%; in the experiment on NCI/ADR-RES ovarian, 26.8%; with T-47D breast, 29.8%; in the experiment on BT-549 breast, 66.8%; in the experiment on SW-620 colon, 23.8%. The growth in the experiment on MCF7 breast is 20.2%; with HCT-116 colon, 27.3%; in the experiment on HCC-2998 colon, 67.4%; in the experiment with KM12 colon, 26.1%.

Regarding `O=C(Nc1cccc(-c2nc(-c3ccc(NC(=O)c4cccs4)cc3Cl)no2)c1)Nc1ccc(NC(=O)C2CC2)c(C(F)(F)F)c1`, the growth in the experiment on SR leukemia is -25.9% (active); with OVCAR-8 ovarian, 2.05% (active); in the experiment with OVCAR-5 ovarian, -14.6% (active); in the experiment on OVCAR-4 ovarian, -81.3% (active); with OVCAR-3 ovarian, -54.2% (active); in the experiment on HS 578T breast, -27.1% (active). Further, the growth is 45.5% with NCI/ADR-RES ovarian; -19.1% (active) in the experiment on BT-549 breast; -49.9% (active) with SW-620 colon; -40% (active) with MCF7 breast; 1.27% (active) in the experiment on HCT-116 colon; -55% (active) with HCC-2998 colon. For the same compound, the growth in the experiment with KM12 colon is -65.5% (active).

Turning to `Cc1ccc(Nc2ncnc3c2c(C)nn3-c2ccc([N+](=O)[O-])cc2)cc1`, the growth in the experiment on SR leukemia is 68.6%; in the experiment on OVCAR-8 ovarian it was 72.6%; in the experiment on OVCAR-5 ovarian, 101%; with OVCAR-4 ovarian, 46%; in the experiment on SK-OV-3 ovarian, 71.7%; in the experiment on IGROV1 ovarian, 84.1%. Besides, the growth with OVCAR-3 ovarian was 46.3%; with HS 578T breast, 68.6%; in the experiment with NCI/ADR-RES ovarian, 80.4%; in the experiment on BT-549 breast, 92.5%; in the experiment with MDA-MB-435 melanoma, 95.7%; in the experiment on SW-620 colon, 65.5%. The growth is 83% with MCF7 breast, 58.9% in the experiment on HCT-116 colon, 97.4% with HCC-2998 colon and 81.2% in the experiment with KM12 colon.

Regarding `O=S(=O)(Nc1ccc(-c2nc(-c3cccc(O)c3)c(-c3ccnc(Br)c3)[nH]2)cc1)c1ccccc1`, the growth in the experiment on SR leukemia was -9.8% (active); in the experiment on OVCAR-8 ovarian, 9.98% (active); in the experiment with OVCAR-5 ovarian, 64.6%; in the experiment on OVCAR-4 ovarian, 9.17% (active); in the experiment on SK-OV-3 ovarian, 54.7%; with IGROV1 ovarian, 42.1%. The growth in the experiment with OVCAR-3 ovarian is 32.1%; in the experiment with HS 578T breast it was -0.856% (active); with NCI/ADR-RES ovarian, 61.1%; in the experiment on T-47D breast, 1.01% (active); in the experiment on BT-549 breast, 51.9%; with SW-620 colon it was 49.8%. Besides, the growth was 7.26% (active) with MCF7 breast, 27% with HCT-116 colon, 32.4% in the experiment on HCC-2998 colon and 21.5% in the experiment on KM12 colon.

`COc1ccc(Oc2ccc(C3CC(c4cc(OC)c(OC)c(OC)c4)=NN3C(C)=O)cc2)cc1` (stereo not given): the growth with SR leukemia is 35.7%; with OVCAR-8 ovarian, 30.3%; with OVCAR-5 ovarian it was 50.2%; in the experiment with OVCAR-4 ovarian, 18%; in the experiment with SK-OV-3 ovarian, 50.9%; in the experiment on IGROV1 ovarian, 19.7%. Moreover, the growth with OVCAR-3 ovarian is 25.1%; with HS 578T breast it was 51.3%; in the experiment on NCI/ADR-RES ovarian, 19.8%; in the experiment on T-47D breast, 9.08% (active); with BT-549 breast, 45.5%; in the experiment with SW-620 colon, 46.9%. In addition, the growth with MCF7 breast is 10.1%; with HCT-116 colon it was 19.5%; in the experiment with HCC-2998 colon, 42.2%; in the experiment with KM12 colon, 27.5%.

For `CN(C)C(=O)c1ccccc1-n1cnc2ccccc2c1=O`, the growth in the experiment on SR leukemia is 103%; with OVCAR-8 ovarian, 103%; with OVCAR-5 ovarian, 104%; with OVCAR-4 ovarian it was 106%; with IGROV1 ovarian, 99.9%; with OVCAR-3 ovarian, 110%. Moreover, the growth with HS 578T breast was 108%; in the experiment with NCI/ADR-RES ovarian, 102%; in the experiment on T-47D breast it was 99.2%; with BT-549 breast, 117%; in the experiment with MDA-MB-435 melanoma, 95%; with SW-620 colon it was 102%. Moreover, the growth is 96.4% with MCF7 breast, 100% with HCT-116 colon, 99.9% in the experiment on HCC-2998 colon and 101% in the experiment with KM12 colon.

As to `Cc1cc(Cl)cc(NS(=O)(=O)c2ccc(-c3cnc(C4CC4)o3)cc2)c1`, the growth was 27.1% with SR leukemia; 38.7% in the experiment on OVCAR-8 ovarian; 43.6% with OVCAR-5 ovarian; 66.2% in the experiment with OVCAR-4 ovarian; 72.8% in the experiment with SK-OV-3 ovarian; 33.2% in the experiment with IGROV1 ovarian. Besides, the growth is -24.3% (active) in the experiment on OVCAR-3 ovarian; 35.6% in the experiment with HS 578T breast; 10.1% with NCI/ADR-RES ovarian; 48% with BT-549 breast; -23.8% (active) in the experiment on MDA-MB-435 melanoma; 28% in the experiment on SW-620 colon. The growth is 24.9% in the experiment on MCF7 breast, 18.4% in the experiment on HCT-116 colon, 19.8% in the experiment on HCC-2998 colon and 15.4% in the experiment with KM12 colon.

As to `O=C(Nc1ccc(-c2nc(-c3cccc(O)c3)c(-c3ccnc(Br)c3)[nH]2)cc1)c1ccccc1`, the growth in the experiment with SR leukemia was -15.2% (active); in the experiment with OVCAR-8 ovarian, 24.3%; in the experiment on OVCAR-5 ovarian, 57.7%; with SK-OV-3 ovarian, -5.97% (active); in the experiment on IGROV1 ovarian, 25.6%; with OVCAR-3 ovarian, 31.6%. Further, the growth in the experiment with HS 578T breast was -24.1% (active); with NCI/ADR-RES ovarian, 57.6%; in the experiment on T-47D breast, -6.8% (active); in the experiment with BT-549 breast it was 40.6%; with SW-620 colon, 10.5%; with MCF7 breast it was 0.42% (active). Also, the growth is 18.1% in the experiment with HCT-116 colon, 26.3% in the experiment on HCC-2998 colon and 12.9% in the experiment on KM12 colon.

Take `CCOC(=O)Nc1ccc(-c2nc(-c3cccc(O)c3)c(-c3ccnc(Br)c3)[nH]2)cc1`: the growth is 9.74% (active) in the experiment with SR leukemia; 10.7% in the experiment with OVCAR-8 ovarian; 85% in the experiment with OVCAR-5 ovarian; 13.6% in the experiment on OVCAR-4 ovarian; 41.2% in the experiment with SK-OV-3 ovarian; 33% in the experiment on IGROV1 ovarian. Besides, the growth with OVCAR-3 ovarian is 14.6%; in the experiment with HS 578T breast, -2.07% (active); in the experiment on NCI/ADR-RES ovarian, 63.5%; in the experiment with T-47D breast it was 14%; in the experiment with BT-549 breast, 35.4%; with SW-620 colon, 28.2%. In addition, the growth was 13.9% in the experiment with MCF7 breast, 19.2% in the experiment with HCT-116 colon, 56.2% with HCC-2998 colon and 22.3% with KM12 colon.

Take `C#C[C@]1(O)CC[C@H]2[C@@H]3CC=C4c5sc(C6CCOCC6)nc5CC[C@]4(C)[C@H]3CC[C@@]21C`: the growth in the experiment on SR leukemia is 58.6%; in the experiment with OVCAR-8 ovarian, 83.8%; in the experiment with OVCAR-5 ovarian, 88.6%; in the experiment on OVCAR-4 ovarian it was 89.7%; with SK-OV-3 ovarian it was 104%; with OVCAR-3 ovarian it was 94.2%. In addition, the growth in the experiment with HS 578T breast was 66.9%; with NCI/ADR-RES ovarian, 80.6%; in the experiment with T-47D breast, 57.8%; with BT-549 breast, 77.6%; in the experiment on SW-620 colon, 85.5%; in the experiment on MCF7 breast, 75.6%. For the same compound, the results for the growth with HCT-116 colon, in the experiment on HCC-2998 colon and in the experiment on KM12 colon were 64.4%, 84.3% and 59.8%, respectively.
